Results filed as inconclusive are left out. Activity calls are given as the source filed them. No rule for the calls is given here.
Target: Beta-2 adrenergic receptor (Homo sapiens) (UniProt P07550)
Experiment: qHTS for antagonists of the Thyroid Stimulation Hormone Receptor: Hit Validation with Beta-2 Adrenergic Receptor
Conditions: B2AR-expressing cells, cAMP HTRF, antagonist counterscreen; active compounds read high
Source text: The thyroid-stimulating hormone receptor (TSHR) is a member of the 7 trans-membrane-spanning receptor (7TMR) family of cell surface receptors. TSHR-mediated hyperthyroidism is important in thyroid pathology. The development of small molecule antagonists of TSHR may lead to therapeutic approaches for TSHR-mediated hyperthyroidism caused by constitutively activating mutations or stimulating auto-antibodies associated with Graves' disease. Graves' disease is the leading cause of hyperthyroidism and is caused by autoantibodies that stimulate TSHR (TsAbs) causing thyroid growth and unregulated overproduction of thyroid hormones and existing treatments have liabilities (agranulocytosis). In addition, TSHRs are known to be expressed in multiple extrathyroidal tissues including bone, brain, kidney, testis, fat and cells of the immune system but the role of the TSHR in these tissues is not clear. Therefore, TSHR antagonists/inverse agonists could be used as probes of extrathyroidal TSHR function. Finally, TSHR inverse agonists, which are a subclass of antagonists that inhibit agonist-independent (or basal or constitutive) TSHR signaling, could be used to inhibit TSH-independent signaling in patients with recurrent or metastatic thyroid cancer who are receiving thyroid hormone to suppress TSH. In collaboration between scientist from the NCGC and the NIDDK, a miniaturized HTRF high-throughput screen was developed. It's a cell based assay, where an anti cAMP antibody contains a fluorescent cryptate tag (excitation 337 nm; emission 620 nm) and the acceptor is cAMP-d2 (excitation 620 nm; emission 665 nm). When antibody and cAMP-d2 interact and are excited by a 337 nm light, a FRET occurs resulting in emission at 665 nm. The assay is competition between cAMP-d2 and cAMP (from the cell lysate). The homogeneous protocol allows for one step dispense after stimulation that is automation friendly. This is a hit validation assay in a counterscreen using beta-2 adrenergic receptor, a closely related hormone receptor NIH Chemical Genomics Center [NCGC] NIH Molecular Libraries Probe Centers Network [MLPCN] Grant: MH090855 Assay Provider: Marvin Gershengorn, NIDDK
An anti cAMP antibody contains a fluorescent cryptate tag (excitation 337 nm; emission 620 nm) and the acceptor is cAMP-d2 (excitation 620 nm; emission 665 nm). When antibody and cAMP-d2 interact and are excited by a 337 nm light, a FRET occurs resulting in emission at 665 nm. The assay is competition between cAMP-d2 and cAMP (from the cell lysate). The homogeneous protocol allows for one step dispense after stimulation that is automation friendly.

Beta-2 adrenergic receptor (Homo sapiens), sequence (P07550 whole entry, looked up): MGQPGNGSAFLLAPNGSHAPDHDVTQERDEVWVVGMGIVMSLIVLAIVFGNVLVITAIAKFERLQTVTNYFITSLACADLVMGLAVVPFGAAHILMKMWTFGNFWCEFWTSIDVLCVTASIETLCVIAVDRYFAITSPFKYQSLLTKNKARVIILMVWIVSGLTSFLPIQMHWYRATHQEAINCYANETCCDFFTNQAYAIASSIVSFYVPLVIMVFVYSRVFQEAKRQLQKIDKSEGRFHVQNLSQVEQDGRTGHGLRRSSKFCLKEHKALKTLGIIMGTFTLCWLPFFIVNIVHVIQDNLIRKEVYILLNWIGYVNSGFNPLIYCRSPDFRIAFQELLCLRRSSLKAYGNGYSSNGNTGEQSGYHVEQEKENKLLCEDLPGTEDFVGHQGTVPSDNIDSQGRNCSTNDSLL

SMILES | max inhibition
COc1ccc(OCC(=O)NC(=S)Nc2ccc(N3CCOCC3)c(Cl)c2)cc1 | 89.7% (active)
O=C(Nc1ccc(Oc2ccc(Cl)cc2)c(Cl)c1)c1cc(I)cc(I)c1O | 91.3% (active)
O=C1NC(=S)S/C1=C\c1ccc(SCc2ccccc2)o1 | 92.6% (active)
Oc1c(Cl)cc(Cl)c(Cl)c1Cc1c(O)c(Cl)cc(Cl)c1Cl | 96.4% (active)
O=S(=O)(Nc1cc(Cl)ccc1-n1cncn1)c1cc(Br)ccc1Br | 72.6% (active)
COc1ccc(-c2csc(/C(C#N)=C\c3ccc(O)c([N+](=O)[O-])c3)n2)cc1OC | 94.4% (active)
O=C(Nc1nc(-c2ccccc2)cs1)c1ccccc1NS(=O)(=O)c1ccc(F)cc1 | 96% (active)
CCn1nc([N+](=O)[O-])c(C(C#N)c2nc3cc(C(F)(F)F)ccc3s2)c(Cl)c1=O (centres undefined) | 94.3% (active)
CC(=O)Oc1c(C)cc(Cl)cc1C(=O)Nc1ccc([N+](=O)[O-])cc1Cl | 82.9% (active)
Cc1ccc(-n2[nH]c(C)c(/C=N/Nc3ccc([N+](=O)[O-])cc3[N+](=O)[O-])c2=O)cc1C | 88.7% (active)
CCSC1=NSC2=NC(=O)/C(=C\c3coc4ccccc4c3=O)C(=N)N12 | 96.6% (active)
O=c1cc(C(F)(F)F)[nH]c2c(C(F)(F)F)cccc12 | 88.6% (active)
O=C(COc1cccc2ccccc12)Nc1ccc(Cl)cc1C(=O)O | 85.8% (active)
O=C1/C(=C\c2cc([N+](=O)[O-])ccc2O)SC(=S)N1Cc1ccc(Cl)cc1 | 90.7% (active)
